Here are results for ten compounds from paper PMC5540273 (PLoS ONE, 2017).

The structures appear in SMILES notation.

Test systems include MELK; MERTK; MET; MKK7; MKNK1; MKNK2; MLK2; MLK3; MRCKA; MST1R.
Common to all, as to details: concentration: 1 μM, replicates: in singlicate; n = 1
The test system of a further assay is T1, MEK1.
T1 construct: gene MAP2K1

The subject of another assay is T2, MEK2.
T2 construct: gene MAP2K2

The next assay deals with T3, MEK3.
T3 construct: gene MAP2K3

For a further assay, the system named is T4, MEK4.
T4 construct: gene MAP2K4

The next assay concerns T5, MEK5.
T5 construct: gene MAP2K5

The test system of a further assay is T6, MEK6.
T6 construct: gene MAP2K6

The next assay has as its system T7, MINK.
T7 construct: gene MINK1

Another assay has as its system T8, MLCK.
T8 construct: gene MYLK3

The next assay deals with T9, MLK1.
T9 construct: gene MAP3K9

The subject of another assay is T10, MRCKB.
T10 construct: gene CDC42BPB
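Note: KINOMEscan kinase panel screen.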

`COc1ccc(CNC(=O)NC2CCN(c3ccnc(Nc4ccc(OC)cc4)n3)C2)cc1` (centres unmarked) [GSK1379727]: the “%Inh” value in the assay on MEK1 came to 0%; in the assay on MEK2, 0%; in the assay on MEK3 it was 0%; in the assay on MEK4, 17%; in the assay on MEK5 it was 37%; in the assay with MEK6, 0%. Moreover, the “%Inh” value with MELK is 4%; in the assay on MERTK it was 16%; with MET, 0%; with MINK, 4%; in the assay with MKK7 it was 14%; with MKNK1, 0%. Further, the “%Inh” value in the assay with MKNK2, in the assay on MLCK, with MLK1, in the assay on MLK2, in the assay with MLK3 and with MRCKA was 0% throughout. For the same compound, the “%Inh” value is given as 4% in the assay with MRCKB and 40% in the assay with MST1R.

Turning to `O=C(Nc1n[nH]c2cc(-c3cccc(F)c3)ccc12)C1CC1` [SB-735464], the “%Inh” value in the assay on MEK1 worked out at 8%; in the assay with MEK2, 10%; with MEK3 it was 8%; in the assay with MEK4, 4%; with MEK5, 31%; in the assay on MEK6 it was 0%. Also, the “%Inh” value is given as 0% in the assay on MELK; 23% with MERTK; 0% in the assay with MET; 61% with MINK; 19% in the assay on MKK7; 0% in the assay with MKNK1. Besides, the “%Inh” value in the assay on MKNK2 was 29%; in the assay with MLCK, 35%; in the assay with MLK1 it was 0%; with MLK2, 0%; in the assay with MLK3, 4%; in the assay on MRCKA, 4%. Moreover, the “%Inh” value in the assay on MRCKB was found to be 0%; in the assay with MST1R it was 15%.

On to `COc1cc(Nc2nccc(N3CCC(NC(=O)c4cccc(NC(C)=O)c4)C3)n2)cc(OC)c1OC` (centres unmarked) [GSK1379754], for which the “%Inh” value is on record as 0% with MEK1; 0% in the assay on MEK2; 7% in the assay on MEK3; 17% with MEK4; 93.5% in the assay with MEK5; 0% with MEK6. Moreover, the “%Inh” value is 19% with MELK; 30% in the assay with MERTK; 21% in the assay with MET; 27% in the assay with MINK; 32% with MKK7; 38% in the assay with MKNK1. The “%Inh” value is listed as 98.6% with MKNK2; 1% with MLCK; 67% with MLK1; 50% with MLK2; 53% with MLK3; 0% with MRCKA. Further, the “%Inh” value in the assay with MRCKB stood at 0%; in the assay with MST1R, 20%.

As for `Fc1ccc(-c2nn3c(OCC(F)(F)F)cccc3c2-c2ccncc2)cc1` [GW514784], the “%Inh” value with MEK1 was 0%; in the assay on MEK2, 0%; with MEK3 it was 0%; in the assay on MEK4, 0%; in the assay with MEK5 it was 20%; in the assay with MEK6, 1%. Besides, the “%Inh” value is 3% with MELK; 0% in the assay with MERTK; 0% in the assay with MET; 35% in the assay with MINK; 0% in the assay on MKK7; 0% in the assay on MKNK1. Besides, the “%Inh” value amounted to 0% in the assay on MKNK2; 0% in the assay with MLCK; 0% with MLK1; 0% in the assay with MLK2; 0% in the assay with MLK3; 24% with MRCKA. Also, the “%Inh” value in the assay with MRCKB stood at 32%; in the assay with MST1R it was 13%.

As for `Cc1cccc(-c2nc(-c3ccc(S(C)(=O)=O)cc3)sc2-c2ccncc2)c1`, the “%Inh” value in the assay with MEK1 amounted to 2%; in the assay on MEK2, 1%; in the assay on MEK3, 0%; with MEK4 it was 27%; in the assay on MEK5 it was 12%; in the assay on MEK6 it was 14%. The “%Inh” value in the assay on MELK is recorded as 5%; with MERTK it was 12%; with MET, 10%; in the assay on MINK, 16%; with MKK7, 20%; with MKNK1 it was 0%. Further, the “%Inh” value in the assay on MKNK2 was 13%; with MLCK it was 0%; with MLK1, 0%; in the assay on MLK2, 33%; with MLK3, 27%; in the assay on MRCKA, 0%. Also, the “%Inh” value in the assay with MRCKB is on record as 0%; in the assay on MST1R, 23%.

With `CN1c2ccc(NCc3ccc(F)cc3)cc2-c2c(cnn2C)S1(=O)=O`, the “%Inh” value was 7% in the assay with MEK1; 27% in the assay with MEK2; 13% in the assay on MEK3; 0% in the assay with MEK4; 17% in the assay on MEK5; 0% in the assay on MEK6. For the same compound, the “%Inh” value was 0% in the assay on MELK; 0% in the assay on MERTK; 3% with MET; 26% with MINK; 0% in the assay with MKK7; 0% in the assay on MKNK1. The “%Inh” value in the assay with MKNK2 stood at 0%; in the assay on MLCK, 0%; with MLK1 it was 15%; with MLK2 it was 22%; in the assay on MLK3, 0%; in the assay on MRCKA, 0%. The “%Inh” value in the assay with MRCKB and in the assay on MST1R was 0% each time.

As for `[2H]C([2H])(c1cccc(C(F)(F)F)c1C)n1ccn2c(=O)nc(N3CCOCC3)cc12` [GSK2336394], the “%Inh” value in the assay on MEK1 is 0%; in the assay with MEK2, 0%; in the assay with MEK3, 0%; in the assay with MEK4, 35%; in the assay on MEK5 it was 1%; in the assay on MEK6, 0%. In addition, the “%Inh” value in the assay on MELK is 0%; with MERTK it was 0%; in the assay on MET it was 0%; in the assay with MINK, 0%; with MKK7, 14%; in the assay with MKNK1, 3%. The “%Inh” value with MKNK2 worked out at 6%; in the assay with MLCK, 3%; with MLK1, 0%; in the assay on MLK2, 0%; in the assay with MLK3, 21%; in the assay on MRCKA, 23%. Moreover, the “%Inh” value in the assay with MRCKB turned out to be 0%; in the assay with MST1R, 33%.

In the case of `CCc1nc(-c2cccc(C)c2)c(-c2ccnc(NCc3ccccc3)c2)s1`, the “%Inh” value came to 0% with MEK1; 1% with MEK2; 0% in the assay on MEK3; 9% in the assay on MEK4; 1% in the assay with MEK5; 6% in the assay on MEK6. The “%Inh” value with MELK was 0%; with MERTK, 0%; with MET it was 0%; in the assay with MINK, 2%; in the assay with MKK7, 0%; with MKNK1 it was 1%. For the same compound, the “%Inh” value in the assay on MKNK2, in the assay on MLCK, in the assay on MLK1, in the assay with MLK2, with MLK3 and in the assay on MRCKA was 0% in each case. The “%Inh” value in the assay on MRCKB is on record as 0%; in the assay on MST1R, 8%.

As for `NCC(NC(=O)c1cc(-c2cn[nH]c2)c(-c2ccnc3[nH]ccc23)s1)c1ccccc1.O=C(O)C(F)(F)F.O=C(O)C(F)(F)F` (centres unmarked) [GSK1325775], the “%Inh” value was found to be 0% in the assay with MEK1; 11% in the assay with MEK2; 82% with MEK3; 35% in the assay on MEK4; 80% with MEK5; 24% in the assay on MEK6. Moreover, the “%Inh” value in the assay with MELK was 38%; in the assay on MERTK, 0%; with MET, 0%; with MINK it was 59%; with MKK7, 0%; in the assay with MKNK1, 63%. In addition, the “%Inh” value with MKNK2 came out at 94.2%; with MLCK it was 96.3%; in the assay on MLK1, 0%; in the assay on MLK2 it was 0%; with MLK3, 0%; in the assay with MRCKA it was 80%. Further, the “%Inh” value in the assay on MRCKB amounted to 98.6%; in the assay on MST1R, 5%.

Turning to `c1ccc(-c2cc(-c3c[nH]nc3-c3ccccn3)ccn2)cc1` [GW576604], the “%Inh” value in the assay with MEK1 is given as 0%; in the assay on MEK2, 0%; with MEK3, 0%; in the assay with MEK4 it was 16%; in the assay with MEK5, 41%; with MEK6, 0%. The “%Inh” value with MELK is listed as 1%; in the assay with MERTK, 0%; in the assay with MET, 13%; with MINK, 71%; with MKK7 it was 0%; in the assay with MKNK1, 5%. Further, the “%Inh” value came out at 0% in the assay on MKNK2; 9% in the assay on MLCK; 6% in the assay on MLK1; 0% in the assay with MLK2; 0% with MLK3; 4% with MRCKA. Also, the “%Inh” value was 0% in the assay with MRCKB and 34% in the assay on MST1R.
